# Measurements reported in the supplement of paper PMC6992640.
# ± gives the standard deviation of the averaged measurements.
# How the values were obtained:
# Assay in all cases: cell viability (% of vehicle); higher = less cytotoxic
# Settings in all cases: 10 µM; 72 h
# HCI01 = test system: HCI01 (cells of a triple-negative basal-like breast cancer xenograft)
# HCI03 = test system: HCI03 (cells of an ER-positive luminal breast cancer xenograft)
# HCI09 = test system: HCI09 (cells of a triple-negative luminal androgen receptor type breast cancer xenograft)
# HCI11 = test system: HCI11 (cells of an ER-positive luminal breast cancer xenograft)
# HCI13 = test system: HCI13 (cells of an ER-positive luminal breast cancer xenograft)
# HCI16 = test system: HCI16 (cells of a triple-negative basal-like breast cancer xenograft)
# UCD52 = test system: UCD52 (cells of a triple-negative basal-like breast cancer xenograft)
# WHIM2 = test system: WHIM2 (cells of a triple-negative basal-like breast cancer xenograft)
# WHIM30 = test system: WHIM30 (cells of a triple-negative basal-like breast cancer xenograft)
# 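Also: PDX cells carrying CMV promoter-driven luciferase, viability read as total photon flux per second by IVIS imaging following D-luciferin, vehicle control 0.1% DMSO.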
SMILES,cell viability (HCI01),cell viability (HCI03),cell viability (HCI09),cell viability (HCI11),cell viability (HCI13),cell viability (HCI16),cell viability (UCD52),cell viability (WHIM2),cell viability (WHIM30)
CCOC(=O)C1OC1C(=O)NC(CC(C)C)C(=O)NCCC(C)C (stereo unspecified),108 ± 6.8,118,97.6 ± 1.9,91.9,165 ± 7.1,70.3,97.4 ± 3.2,105 ± 38,99.6 ± 12
Cn1c(=O)c2c(ncn2CC2OCCO2)n(C)c1=O [Doxofylline],110 ± 27,117,95.6 ± 12,100,82.8 ± 4.8,105,96.4 ± 3.6,102 ± 11,100 ± 9
COc1cc(NS(=O)(=O)c2ccc(N)cc2)nc(OC)n1 [Sulfadimethoxine],91.8 ± 17,155,103 ± 14,103,116 ± 1.2,118,112 ± 5.2,86.1 ± 9.4,172 ± 27
CS(=O)(=O)O.Cc1ccc(N(CC2=NCCN2)c2cccc(O)c2)cc1 [Phentolamine Mesylate],112 ± 14,116,118 ± 7.2,112,124 ± 11,101,99.5 ± 6.4,93.5 ± 12,137 ± 12
CN(C)C(=O)NC1CCC(CCN2CCN(c3cccc(Cl)c3Cl)CC2)CC1 (stereo unspecified) [Cariprazine],122 ± 28,72.1,43.9 ± 2.2,67.7,53.4 ± 11,89.7,38.5 ± 6,119 ± 8,118.6 ± 0.35
O=C([O-])P(=O)([O-])[O-].[Na+].[Na+].[Na+] [Foscarnet Sodium],104 ± 20,96.7,98.1 ± 3.7,89.6,95.1 ± 6.7,133,86.4 ± 3,103 ± 11,126 ± 2.2
CN(CCOc1ccc(CC2SC(=O)NC2=O)cc1)c1ccccn1.O=C(O)C=CC(=O)O (stereo unspecified) [Rosiglitazone maleate],132 ± 20,115,94 ± 16,90.1,107.5 ± 0.5,99.6,105 ± 7.2,156 ± 25,136 ± 25
Cc1ccccc1N1C(=O)c2cc(S(N)(=O)=O)c(Cl)cc2NC1C (stereo unspecified) [Metolazone],121 ± 18,129,98.5 ± 8.3,57.9,132 ± 16,198,107 ± 1.9,103 ± 6.2,127 ± 13
COc1cc(OC)c(C(=O)CCCN2CCCC2)c(OC)c1.Cl [Buflomedil HCl],95.4 ± 3.3,131,95.6 ± 15,94.4,86.6 ± 2.6,122,92.5 ± 16,117 ± 28,134 ± 2.4
